Screening results deposited in PubChem by National Center for Advancing Translational Sciences (NCATS).
Pf Dd2 inh = qHTS Primary assay for Inhibitors of Plasmodium falciparum Dd2 growth in vitro. P. falciparum Dd2 growth, SYBR Green, 72 h. Potency, µM (doses to about 28.9 µM), inactives show at the top dose activity, negative = inhibition, usual class: inhibitors. actives 4.3% (n = 120,000); active = well fitted inhibition curve with a large enough effect;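 note: plate controls were DMSO vehicle for no effect and reference drug for full effect; nearly all actives have a fitted effect of over 65% in size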
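Infected erythrocytes (Dd2, 0.3% parasitemia, 2.5% hematocrit final) are added to compound in RPMI-1640/Albumax II medium, grown 72 h at 37C in low oxygen, then lysed with saponin/Triton-X containing SYBR Green and read by fluorescence.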
* = called active by the depositor; [ ] = remark or other dose. The full list was thinned out, with hits kept by preference. Potency is the fitted concentration of half-maximal effect.

`CC(C)COc1cc(=O)n2c(c1C(=O)NCC1CC1)CCCCC2` gave Pf Dd2 inh 35%.
Screening COc1ccc(-c2cc3c(ccn3C)c(C(=O)NCc3c(C)cc(C)[nH]c3=O)n2)cc1 returned Pf Dd2 inh -26%[44.1 µM].
COc1ccc(S(=O)(=O)N2CCC3(CC2)CC(OCC2CC2)CCO3)cc1 (stereo not given) was read as Pf Dd2 inh 3.5µM*.
For Cc1cc(C)cc(-n2c(-c3ccccc3)c(C)n3c4c(=O)n(C)c(=O)n(C)c4nc23)c1 the results were Pf Dd2 inh 21%.
`O=C(c1ccccc1Cl)N1CCC(c2nc3ccccc3s2)CC1` gave Pf Dd2 inh 88%.
For CCCN(CCC)C(=O)C1CCCN(c2ncnc3onc(-c4ccc(F)cc4)c23)C1 (stereo not given) the results were Pf Dd2 inh -9%.
`O=Cc1ccccc1-c1cnc2ccccc2c1` gave Pf Dd2 inh -14%[44.1 µM].
`COc1ccc(S(=O)(=O)N2CCC(Oc3cccc(C(F)(F)F)c3)CC2)cc1OC` gave Pf Dd2 inh 9%.
`O=C(NCC(c1ccc(Cl)cc1)N1CCCCC1)c1ccc(F)cc1` (stereo not given) gave Pf Dd2 inh -13%.
COc1ccccc1NC(=O)c1c(NCc2sccc2C)sc2c1CCCCC2 was read as Pf Dd2 inh 11µM*.
Screening O=S(=O)(c1ccccc1F)N1CCC(n2cnnc2C2CC2)CC1 returned Pf Dd2 inh inactive.
For CNCc1cn(C2CCN(Cc3c(OC)ccc(F)c3F)CC2)nn1 the results were Pf Dd2 inh -22%.
For O=C1c2cnc(-c3ccncc3)nc2OCCN1Cc1ccc(F)cc1F the results were Pf Dd2 inh -28%[44.1 µM].
For CC(C)c1ccc(-c2nc(C3CC(=O)N(c4ccc(F)cc4)C3)no2)cc1 (stereo not given) the results were Pf Dd2 inh inactive.
`NCCn1cc(C(=O)NC2CCCN(c3cnccn3)C2)nn1` (stereo not given) gave Pf Dd2 inh 2%.
`COc1ccc(-c2cc(N3CCCC(NC(=O)c4cccc(N(C)C)c4)C3)n[nH]2)cc1` (stereo not given) gave Pf Dd2 inh inactive.
`Cc1cc(=O)n(Cc2ccccc2)c2c1c(C)nn2-c1ccccc1` gave Pf Dd2 inh 7%.
Screening Cc1c(CCNC(=O)Cc2ccc(F)cc2)sc2nc(-c3ccc(F)cc3)nn12 returned Pf Dd2 inh 4%.
`COc1ccc(C(=O)N2CCC3(CC2)N(c2ccccc2)C(=O)CS3(=O)=O)cc1` gave Pf Dd2 inh -4%.
`COc1ccc(C2C(C(=O)Nc3ccccc3)=C(C)Nc3nc(-c4ccccc4)nn32)c(OC)c1` (stereo not given) gave Pf Dd2 inh inactive.
Screening COc1ccc(Cl)cc1C(=O)N1CC(=O)N(c2ccccc2C#N)CC1C (stereo not given) returned Pf Dd2 inh -9%.
Screening O=C1CCCCC(C(=O)NCc2ccccc2)N1 (stereo not given) returned Pf Dd2 inh 18%.
Screening COc1ccc(-c2nnc3n2CCN(C(=O)C(C)(C)C)C3)cc1 returned Pf Dd2 inh 2%[44.1 µM].
Screening Cc1ccccc1-n1nc(C)c(CCC(=O)NC2CC2)c1Oc1ccccc1 returned Pf Dd2 inh inactive.
`NC(=O)C1CCN([C@H]2[C@@H]3OC[C@@H](O3)[C@@H](NCc3ccc(OC(F)(F)F)cc3)[C@@H]2O)CC1` gave Pf Dd2 inh -5%.
`OCc1cc2n(n1)CCCN(Cc1cccc(OCc3ccccn3)c1)C2` gave Pf Dd2 inh 7%.
COc1ccc(CN2CCOC[C@H]2c2ncc(-c3ccc(C)cc3)[nH]2)cc1 was read as Pf Dd2 inh -1%[44.1 µM].
COCCNC(=O)C1COC2(CCN(C(=O)c3ccc(F)cc3)CC2)N1C(=O)c1ccc(C)cc1 (stereo not given) was read as Pf Dd2 inh 0%.
For Cc1ccc(-c2ccc(O)cn2)c2cccnc12 the results were Pf Dd2 inh 17%.
For COc1ccc(NC(=O)Cn2cc(C(=O)C3CCCCC3)c3ccccc32)cc1 the results were Pf Dd2 inh -29%.
Screening Cc1nnc2n1CCC(NC(=O)c1cc(C3CC3)[nH]n1)CC2 (stereo not given) returned Pf Dd2 inh 49%.
`COc1ccc(-c2noc(-c3cccn3CC(=O)Nc3cc(Cl)c(OC)cc3OC)n2)cc1F` gave Pf Dd2 inh 27%.
Screening Cc1ccccc1-c1nccc2c(=O)cc(N(C)C3CCOCC3)oc12 returned Pf Dd2 inh inactive.
CCOCC(=O)N[C@H]1CN(Cc2nc(C)c(C)n2C)C[C@@H]1C(C)C was read as Pf Dd2 inh -27%.
CN(Cc1cccnc1)c1nc2c(c(=O)[nH]1)CCN(Cc1ccc(C(F)(F)F)cc1)CC2 was read as Pf Dd2 inh inactive[5.79 µM].
CN(C)c1nc2c(c(=O)[nH]1)CCN(C(=O)CCCS(N)(=O)=O)C2 was read as Pf Dd2 inh -5%.
For Cc1cn2nc(-c3nc(C4CCCN(C(=O)Cc5cccc(F)c5)C4)no3)cc2c(=O)[nH]1 (stereo not given) the results were Pf Dd2 inh 4µM*.
Screening O=C(Cn1ncc2ccccc2c1=O)NC1CCCc2c1[nH]c1ccccc21 (stereo not given) returned Pf Dd2 inh -3%.
CCN(CC)S(=O)(=O)c1ccc(NC(=O)[C@H](CSCc2ccccc2)N2Cc3ccccc3C2=O)cc1 was read as Pf Dd2 inh 5µM*.
`CCN1CCN(CC(O)COc2cccc(CNCc3cnn(CC)c3)c2)CC1` (stereo not given) gave Pf Dd2 inh 0%.
`CCOc1ccccc1NC(=O)N1CCCCCCNC(=O)CC1` gave Pf Dd2 inh 4%.
COc1ccc(CN2C[C@@H](CO)[C@H](NC(=O)C3CCC3)C2)cc1 was read as Pf Dd2 inh 9%.
Screening Cc1cccc(Cn2c(SCc3ccc(C(=O)NCc4ccccc4F)cc3)nc3ccncc32)c1 returned Pf Dd2 inh 11µM*.
Screening O=C1NC(=NC2CCCCC2)C2(CCCN(CC3CCCCC3)C2)N1c1cc(F)cc(F)c1 (stereo not given) returned Pf Dd2 inh 7.9µM*.
Cc1ccc(NC(=O)c2ncoc2-c2ccco2)cc1Cl was read as Pf Dd2 inh 10%.
`CS(=O)(=O)N1CCC(OC2CCN(C(=O)NCc3ccccc3)CC2)CC1` gave Pf Dd2 inh 35%.
Clc1ccc(-c2cnc3n2C[C@H](CNCc2cccnc2)OC3)cc1 was read as Pf Dd2 inh -11%[44.1 µM].
Screening c1ccc(CN2Cc3[nH]cnc3C[C@H]2c2nc(-c3ccccc3)no2)cc1 returned Pf Dd2 inh 13µM*.
Cc1ccc(-n2nc(C)c3c(C)c(CCC(=O)NCc4ccccc4Cl)c(C)nc32)cc1 was read as Pf Dd2 inh 5.6µM*.
`Cc1ccc(/C=C/c2onc(C)c2S(=O)(=O)N2CCC(C(=O)N3CCN(c4ccccc4F)CC3)CC2)cc1` gave Pf Dd2 inh 6.3µM*.
CC(C)c1nc2c(c(-c3ccc(O)cc3)n1)CN(C(=O)c1cccc(Cl)c1)CC2 was read as Pf Dd2 inh 4.5µM*.
